RXFP1 ag: qHTS Assay for Agonists of the Relaxin Receptor RXFP1; Potency, µM (series often up to 57.5 µM), hits mostly activators; HEK293T-RXFP1 cAMP TR-FRET, 30 min; response scale: percent of porcine relaxin response, buffer zero; Relaxin receptor 1 (Homo sapiens), Q9HBX9; 370,000 compounds, 0.3% hits; note: nearly all actives have a fitted effect of over 60% in size
Target sequence (Q9HBX9 whole entry, looked up): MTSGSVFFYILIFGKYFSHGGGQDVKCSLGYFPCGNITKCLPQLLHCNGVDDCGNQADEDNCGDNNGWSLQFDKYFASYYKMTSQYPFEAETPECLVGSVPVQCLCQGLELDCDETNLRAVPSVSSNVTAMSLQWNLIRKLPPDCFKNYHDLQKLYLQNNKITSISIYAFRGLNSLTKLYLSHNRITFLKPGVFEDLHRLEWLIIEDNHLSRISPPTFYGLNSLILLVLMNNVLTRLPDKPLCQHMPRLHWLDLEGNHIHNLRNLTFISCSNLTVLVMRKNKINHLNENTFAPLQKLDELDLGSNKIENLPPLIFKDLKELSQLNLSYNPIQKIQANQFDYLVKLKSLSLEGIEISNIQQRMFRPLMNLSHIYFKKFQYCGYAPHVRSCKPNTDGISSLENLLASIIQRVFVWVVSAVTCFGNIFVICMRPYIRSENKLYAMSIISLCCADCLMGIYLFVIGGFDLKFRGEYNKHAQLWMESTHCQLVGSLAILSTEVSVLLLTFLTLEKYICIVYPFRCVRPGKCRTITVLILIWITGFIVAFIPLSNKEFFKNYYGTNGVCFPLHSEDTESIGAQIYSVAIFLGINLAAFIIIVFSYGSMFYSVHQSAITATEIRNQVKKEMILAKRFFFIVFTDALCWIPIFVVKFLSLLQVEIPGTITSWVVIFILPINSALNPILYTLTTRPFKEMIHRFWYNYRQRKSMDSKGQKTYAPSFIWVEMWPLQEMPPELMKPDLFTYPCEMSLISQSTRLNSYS
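HEK293 cells stably expressing RXFP1, treated 30 min at 37C with compounds plus PDE4 inhibitor Ro 20174; cAMP measured by HTRF TR-FRET. Normalized to buffer and 29 nM porcine relaxin; EC50 by Hill fit.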
p53 reactivator: qHTS assay for re-activators of p53 using a Luc reporter; H1299 p53-A138V BP100-luciferase reporter, luminescence, 24 h; Potency, µM (titrated, usually from 92.2 µM), usual class: activators; 320,000 compounds, 0.063% hits; AID 504706, 2011; note: nearly all actives have a fitted effect of over 45% in size
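p53-null H1299 cells stably carrying temperature-sensitive p53-A138V and a BP100-luciferase reporter were pinned with compounds (4-point, 1:5 series) and held 24 hrs at 37 deg C. Luminescence was read 10 min after detection reagent.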
gsp ag: qHTS for Agonist of gsp, the Etiologic Mutation Responsible for Fibrous Dysplasia/McCune-Albright Syndrome: qHTS | gsp mutant cells, cAMP HTRF, 30 min | Potency, µM (highest dose often 76.9 µM), actives largely listed as activators | 340,000 compounds, 0.13% hits | AID 624287, 2012; active = well fitted activation curve with a large enough effect; inconclusive = small, poorly fitted or top-dose-only effect, or another doubt; inactive = no such curve, though single readings can be large or run the other way; cell line not stated here;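 note: phosphodiesterase inhibitor Ro 20-1724 added with compounds to block cAMP breakdown; nearly all actives have a fitted effect of over 60% in size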
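Cells stably selected in G418 were plated at 2000/well, grown 16-24 hr, then given compounds in DMSO with the PDE inhibitor […] (300 uM solution added) for 30 min at 37C; cAMP was read by HTRF.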
gsp antagonist: qHTS for Antagonists of gsp, the Etiologic Mutation Responsible for Fibrous Dysplasia/McCune-Albright Syndrome: qHTS; 340,000 compounds, 0.4% hits; Potency, µM (top dose mostly 76.9 µM), actives largely listed as inhibitors; AID 624288, 2012; gsp-mutant cells, cAMP HTRF, 30 min; calls by dose curve; cell line not stated here;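 note: intracellular cAMP measured with PDE inhibitor Ro 20-1724 present during compound exposure; nearly all actives have a fitted effect of over 65% in size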
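HTRF cAMP measurement after 30 min RT detection following 30 min, 37C compound treatment alongside […] (added as 300 uM solution) in G418-selected cells seeded at 2000/well and grown 16–24 h.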
Tb PFK inh: qHTS Assay to Find Inhibitors of T. brucei phosphofructokinase. 330,000 compounds, 0.17% hits. ATP-dependent 6-phosphofructokinase (Trypanosoma brucei brucei), O15648. T. brucei PFK, ADP-Glo luminescence. Potency, µM (series often up to 57.5 µM), actives largely listed as inhibitors; note: nearly all actives have a fitted effect of over 60% in size
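ADP-Glo luminescence quantified ADP after 45 min at room temperature, with 1.25 nM T. brucei PFK, 0.1 mM ATP and 0.5 mM fructose-6-phosphate in pH 8.0 TEA buffer. qHTS titrations up to 57 µM; curves classified by quality.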
RXFP1 antagonist: qHTS Assay for Antagonists of the Relaxin Receptor RXFP1; Relaxin receptor 1 (Homo sapiens), Q9HBX9; 350,000 compounds, 0.59% hits; AID 1259400, 2018; activity change, negative = inhibition, % at 57.5 µM; HEK293-RXFP1, relaxin-stimulated cAMP HTRF, 30 min; hits give low values;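 active = activity change of -60% or lower, but not beyond a set lower limit; inconclusive = change between -60% and -40%, or beyond the set limit; inactive = change above -40%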
A number is an active result; - = inactive; ? = inconclusive; . = no result shown; ! = repeats disagree; [ ] = remark or other dose. Rows were chosen to be rich in hits. Some 1.1% of all compounds tested hit in one or more screens of this group. Unless noted, calls come from the whole dose curve; as a rule, active = well fitted curve in the direction sought with a large enough effect; inconclusive = small, poorly fitted or top-dose-only effect, or another doubt; inactive = no such curve, though single readings can be large; an effect the other way counts as inactive or inconclusive.

SMILES	RXFP1 ag	p53 reactivator	gsp ag	gsp antagonist	Tb PFK inh	RXFP1 antagonist
COc1cc(/C=C(\CCC(=O)O)c2nc3ccccc3s2)ccc1OCC(=O)Nc1c(Cl)cccc1Cl	.	-	-	28.2µM	-	-
Cn1cnnc1Sc1nc2c(c(=O)n(C)c(=O)n2C)n1C	.	.	22.4µM	-	.	-
C[C@H]1CN([C@@H](C)CO)C(=O)Cc2cc(NS(C)(=O)=O)ccc2O[C@@H]1CN(C)Cc1ccc(Cl)c(Cl)c1	.	-	.	-	-	.
CC(C)CCN1C(=O)c2ccc(C(=O)Nc3ccccc3C(=O)O)cc2C1=O	-	-	-	?	-	-
C=C1C(=O)c2sccc2C(c2ccc(OC)c(OC)c2)C1COC(C)=O (stereo unspecified)	.	.	-	-	.	-104
S=C(NCC1CCCO1)Nc1ccc(Cl)c(Cl)c1 (stereo unspecified)	-	-	-	-	-	-
O=C(OC[C@H]1O[C@@H](OC(=O)c2cc(O)c(O)c(OC(=O)c3cc(O)c(O)c(O)c3)c2)[C@H](OC(=O)c2cc(O)c(O)c(OC(=O)c3cc(O)c(O)c(O)c3)c2)[C@@H](OC(=O)c2cc(O)c(O)c(OC(=O)c3cc(O)c(O)c(O)c3)c2)[C@@H]1OC(=O)c1cc(O)c(O)c(OC(=O)c2cc(O)c(O)c(O)c2)c1)c1cc(O)c(O)c(OC(=O)c2cc(O)c(O)c(O)c2)c1	-	-	.	.	0.0953µM	.
O=S(=O)(c1cccc(-c2cn3cccnc3n2)c1)N1CCOCC1	?	-	18µM	-	-	-
Cc1cccc(NS(=O)(=O)c2cccc(C(=O)N3CCN(c4ccccn4)CC3)c2)c1	-	-	-	?	-	-
COc1cc(/C=C/C(=O)OCC(=O)Nc2sc3c(c2C#N)CCC(C)C3)ccc1OCC#N (stereo unspecified)	-	-	-[15.4 µM]	-	-	-
COc1ccc([N+](=O)[O-])cc1NC(=O)COC(=O)Cc1cc(OC)c(OC)c(OC)c1	-	-	-	50.1µM	-	-
Cc1ccc(C(=S)NCS(=O)(=O)c2ccc(C)cc2)cc1	-	-	-	-	26.9µM	-
O=C(C1=C[C@@H](c2ccc(C(F)(F)F)cc2)C[C@@H](OCCCCO)O1)N1CCCCCCC1	.	.	.	11µM	.	.
O=C(CCS(=O)(=O)c1nc(-c2cccs2)cc(C(F)(F)F)n1)Nc1ccc(Br)cc1	-	.	.	.	.	-108.3
OCCN(CC(O)COc1ccccc1)CC(O)Cn1ccc2ccccc21 (stereo unspecified)	-	-	-	-	-	-
CCCn1c(/C=C/c2ccccc2)nc2ccccc21	-	-	-	?	-	-86.1!
CCn1c(/C=N/c2nc3ccccc3n2C)nc2ccccc21	-	?	-	-	-	-
CCC(C(=O)Nc1nc(C)c(C(=O)OC)s1)c1ccccc1 (stereo unspecified)	-	-	-	-	-	-
O=C(O)CC1(CC(=O)Nc2ccccc2C(=O)c2ccccc2)CCCC1	-	-	-	?	-	-
CCN(CC)C(=O)COc1ccc(-c2nnc(N3CCCCC3)c3ccccc23)cc1	-	-	-	-	-	-
O=[n+]1c2c(n([O-])c3cc(F)c(N4CCCC4)cc31)CCCC2	-	?	-	-	-	-
Cc1ccc(-n2cc3c(-c4cccc(Br)c4)nnc(C)c3n2)cc1	-	-	?	-	-	-
CCCOc1ccc(/C=N/NC(=O)c2nnn(-c3nonc3N)c2-c2cccs2)cc1OC	-	-	-	32µM	-	-
CCCCNc1c(-c2cccc(-c3ccc(OC)cc3)c2)nc2cc(C)ccn12	.	-	?	31.6µM	-	.
CC1CCCN(S(=O)(=O)c2ccc3c(c2)n(C)c(=O)c(=O)n3C)C1 (stereo unspecified)	-	-	-	50.1µM	-	-
SMILES	RXFP1 ag	p53 reactivator	gsp ag	gsp antagonist	Tb PFK inh	RXFP1 antagonist
CCC(C(=O)Nc1ccsc1C(=O)OC)c1ccccc1 (stereo unspecified)	-	-	-[15.4 µM]	?	-	-63.5
Cc1cccc(C)c1NC(=O)C(NC=O)c1ccc(N(C)C)cc1 (stereo unspecified)	-	-	-	-	-	-
CN(C(=O)c1cc(S(=O)(=O)N2CCc3ccccc32)cn1C)C1CCCCC1	-	-	-	-	-	-103.4
Cc1nc2ccccc2c2c1CC(C(C)(Cl)Br)O2 (stereo unspecified)	-	-	-	-	-	?
COc1ccc(-c2csc3ncnc(N4CCN(Cc5ccccc5)CC4)c23)cc1	-	-	-[15.4 µM]	-	-	-
Cc1ccccc1/C=C1\Sc2ccc(C(=O)N3CCN(c4ccccn4)CC3)cc2N(C)C1=O	-	-	-	?	-	-
COc1ccccc1CCNC(=O)c1ccc(OC)c(OC2CCN(C(C)C)CC2)c1	-	?	-[15.4 µM]	-	-	-
CCOC(=O)C1=C(CC)Nc2ccccc2N=C1NC(=O)c1oc2ccccc2c1C	-	-	-[15.4 µM]	?	-	-
CC(C)NC(=O)c1cnn2c1NC(c1cccs1)CC2C(F)(F)F (stereo unspecified)	-	-	-	-	-	-
CC(=O)c1cc(CC(=O)N2CCc3c([nH]c4ccccc34)C2c2ccccn2)cs1 (stereo unspecified)	-	-	-	-	-	-
C=CCSc1nnc(NC(=O)c2cccc(S(=O)(=O)N(C)c3ccccc3)c2)s1	-	-	-	39.8µM	-	-
O=[N+]([O-])c1cccc(S(=O)(=O)Nc2ccc(-c3ccc(N4CCOCC4)nn3)cc2)c1	-	-	-[15.4 µM]	?	-	-
CC(C)c1nnc(NC(=O)c2nc(S(=O)(=O)Cc3ccccc3F)ncc2Cl)s1	-	-	-	?	-	-
Cc1ccccc1OCC(O)CNC1CCC(NCC(O)COc2ccccc2C)CC1 (stereo unspecified)	-	-	-	-	-	-100.8
Cc1cc(C)c(S(=O)(=O)Nc2cccc(S(=O)(=O)N3CCOCC3)c2)c(C)c1	-	-	?	-	-	-
O=C(OCC(=O)c1ccc[nH]1)c1ccc(Cl)c(Cl)c1	.	-	-	-	-	-87
O=C1COc2ccc(S(=O)(=O)CCC(=O)N3CCN(c4ccccc4)CC3)cc2N1	-	-	-	-	-	-
COc1ccc(-n2c(SCC(=O)Nc3ccccc3)nc(O)cc2=O)cc1	-	-	-	-	-	-
O=C(CNC(=O)c1ccccc1Br)N/N=C\c1cc([N+](=O)[O-])cc(Br)c1O	-	-	-	-	-	-67.2
Cc1ccc(OCc2cc(C(=O)N3CC4C[C@@H]5CC3C[C@H](C4)C5)no2)cc1C	-	28µM	-	-	-	-
CCCCNc1c(-c2cccc(-c3cc(C(C)=O)cs3)c2)nc2ccc(C)cn12	-	-	.	35.5µM	-	.
N#Cc1ccc(C(=O)NC2CCCCCCC2)cc1	-	35.5µM	-[15.4 µM]	-	-	-
COc1ccccc1OCC1CNC(=O)O1 (stereo unspecified)	.	.	.	.	.	-
COCCCNC(=O)c1ccc(OC)c(OC2CCN(C(C)C)CC2)c1	-	.	-	50.1µM	-	-
O=S(=O)(c1cccc(-c2cn3cccnc3n2)c1)N1CCCCCC1	-	-	?	-	-	-
Fc1ccc(CN2CCN(c3ncnc4scc(-c5ccc(F)cc5)c34)CC2)cc1	-	-	-	-	-	-68
N#Cc1nc(COc2ccc(-c3ccccc3)cc2)oc1NCCCN1CCOCC1	-	-	-	-	-	-62

Screening results as filed in PubChem.
